ST2 inh = inhibitors of human ST2 (IL1RL1) binding to IL-33; Q01638; AlphaLISA ST2-Fc/biotin-IL-33 interaction, 1 h; inhibition, % for hits at 17 µM; actives 2.3% (n = 78,000); AID 1259354; in the data active = inhibition above about 30%
Target sequence (Q01638 whole entry, looked up): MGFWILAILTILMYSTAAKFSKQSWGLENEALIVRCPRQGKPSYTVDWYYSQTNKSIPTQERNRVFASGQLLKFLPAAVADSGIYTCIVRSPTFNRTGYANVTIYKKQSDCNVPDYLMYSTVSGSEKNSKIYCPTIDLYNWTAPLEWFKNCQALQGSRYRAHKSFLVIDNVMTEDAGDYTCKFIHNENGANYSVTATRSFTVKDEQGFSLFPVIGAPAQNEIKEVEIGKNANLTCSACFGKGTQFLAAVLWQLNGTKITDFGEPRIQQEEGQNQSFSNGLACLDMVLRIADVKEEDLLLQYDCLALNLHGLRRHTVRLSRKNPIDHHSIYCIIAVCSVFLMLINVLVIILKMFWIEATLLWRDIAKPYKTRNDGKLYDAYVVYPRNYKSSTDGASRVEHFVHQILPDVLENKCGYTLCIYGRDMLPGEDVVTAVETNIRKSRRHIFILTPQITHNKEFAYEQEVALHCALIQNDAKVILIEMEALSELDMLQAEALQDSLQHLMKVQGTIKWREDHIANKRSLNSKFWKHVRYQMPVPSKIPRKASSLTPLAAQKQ
* hit, by the source's call; i = inactive. The full list was thinned out, with hits kept by preference.

SMILES | ST2 inh
CN(CCC1CCCCO1)C(=O)Cn1nnnc1CN1CCOCC1 (stereo unspecified) | i
CSc1ccc(C2Nc3ccccc3C(=O)N2c2ccc(C)cc2)cc1 (stereo unspecified) | i
CS(=O)(=O)c1ccc(CN2C[C@H](O)C[C@H]2c2nc(-c3ccc(OC(F)(F)F)cc3)no2)cc1 | 32.0%*
CC(C)Cn1c(CCCO)nc2ccccc21 | i
CCn1c(C(C)NC(C)=O)nc2ccccc21 (stereo unspecified) | i
CCC(c1ccccc1)c1nc(-c2cccc([N+](=O)[O-])c2)no1 (stereo unspecified) | 30.0%*
O=C(OCc1nc2ccccc2s1)c1cccc(Br)c1 | i
O=C(Cn1c(=O)[nH]c2ccsc2c1=O)NCCc1ccc(Cl)cc1 | i
CCc1c(C)nc(SCC#N)c(C#N)c1C | i
CC1(C)CC(=O)C=C(/C=C/c2ccc(N3N=N3)cc2)C1 | 40.0%*
Cc1ccc(-c2ccnc(N3CCc4nnc(C(C)C)n4CC3)n2)c(C)n1 | i
CN1CCN(Cc2cc([N+](=O)[O-])ccc2O)CC1 | i
Nc1c(C(=O)NCc2ccccc2)nnn1Cc1ccc(F)cc1Cl | i
CCc1ccc(NS(=O)(=O)c2ccc3c(c2)c(=O)n(C)c(=O)n3C)cc1 | i
Cc1ccc2nc(-c3ccccn3)c(Nc3ccc4c(c3)OCO4)n2c1 | 32.0%*
CN(CC1(c2ccccc2)CC1(C)C)C(=O)c1ccco1 (stereo unspecified) | i
CCc1nc(SCC(=O)c2ccc(C)cc2)c(C#N)cc1C | i
CCOc1ccccc1NS(=O)(=O)c1cc([N+](=O)[O-])ccc1C | i
O=C1CC(C(=O)NC2CCC(n3cnnc3)CC2)c2ccccc21 (stereo unspecified) | i
CN1CCN(Cc2c(O)ccc3c(=O)c(-c4ccc(Cl)cc4Cl)coc23)CC1 | i
O=C(Nc1nc(-c2ccccc2)cs1)[C@@H]1C[C@@H]2CC[C@H]1C2 | i
CCOc1cc(C2C(C#N)=C(N)OC3=C2C(=O)CC(C)(C)C3)ccc1O (stereo unspecified) | i
COc1ccc(NC(=O)CC2CCCCC2)c([N+](=O)[O-])c1 | 40.0%*
Cc1csc2ncc(C(=O)Nc3cccc(F)c3)c(=O)n12 | i
COc1cccc(N2C(=O)Nc3ccccc3C2(O)C(=O)NCCN(C)C)c1 (stereo unspecified) | i
SMILES | ST2 inh
CCN1Cc2ccccc2CC1C(=O)NCCSc1nnnn1C (stereo unspecified) | i
CCOc1ccccc1N1CCN(Cc2ccc(OC)cc2OC)CC1 | i
O=C1NN(c2ccc(Br)cc2)C(=O)/C1=C\c1cccn1-c1ccc([N+](=O)[O-])cc1 | 33.0%*
CN1CCC2(CC1)CN(C(=O)c1cc(-c3ccc(O)cc3)n[nH]1)CCCN2C | i
CC(=O)c1ccc(N2N=C(C)/C(=C/c3ccc(-c4cccc([N+](=O)[O-])c4)o3)C2=O)cc1 | i
CCCCOC(=O)Nc1ccc(OC)cc1[N+](=O)[O-] | 47.0%*
O=C(CSc1nc2c(c(=O)n1-c1ccc(Cl)cc1)SCC2)N1CCCc2ccccc21 | i
O=[N+]([O-])c1ccccc1N1CCN(S(=O)(=O)c2ccc(Cl)c(Cl)c2)CC1 | 30.0%*
O=C1NC(=O)N(c2cccc(F)c2)C(=O)/C1=C/c1cccn1-c1ccccc1 | i
Cc1ccc(-c2nnc3s/c(=C\c4ccc([N+](=O)[O-])cc4)c(=O)n23)cc1 | i
Cc1ccc2nc(-c3ccccn3)c(Nc3ccc4c(c3)OCCO4)n2c1 | 31.0%*
Cc1cccc(NS(=O)(=O)c2ccc(CC(C)C)cc2)c1 | i
Cc1ccc(S(=O)(=O)N2CCN(c3nc(-c4ccc(C)o4)cs3)CC2)cc1 | 37.0%*
O=C(NC1C[C@@H]1c1ccccc1)[C@@H]1CC1c1ccccc1 (stereo partly specified) | i
COc1cccc(-c2nc3cc(N=Cc4cccc(OC)c4O)ccc3o2)c1 | i
CCCCOc1ccc(C2=N/C(=C\c3ccc([N+](=O)[O-])cc3)C(=O)O2)cc1 | i
N#C/C(=C\c1ccc(N2CCOCC2)cc1)c1nc2ccccc2[nH]1 | i
COc1ccc(/C=C2\SC(=O)N(c3ccc(O)cc3)C2=O)cc1 | i
NC(=O)c1ccc(NS(=O)(=O)c2cccs2)cc1 | i
CC1CCN(CCCNC(=O)c2cn(C)c(=O)c3c2c2ccccc2n3C)CC1 | i
Cc1cccc(C(C(=O)NCc2ccc3nonc3c2)N(C)C)c1 (stereo unspecified) | i
COc1ccc(/C=c2\sc3n(c2=O)CN(c2ccc(C)cc2)CN=3)cc1 | 31.0%*
COc1ccc(C2CC(c3ccc(C)cc3)=NN2S(=O)(=O)c2ccccc2)cc1 (stereo unspecified) | i
Cn1ccnc1SCC(=O)Nc1ccc(Cl)cc1 | i
CCOc1ccc(NC(=O)C(Cc2ccccc2)N2C(=O)c3ccccc3C2=O)cc1 (stereo unspecified) | i
SMILES | ST2 inh
CN(C)c1ccc(/C=C/c2c([N+](=O)[O-])c(=O)n(C)c(=O)n2C)cc1 | i
CC1(C)CC(=O)C2=C(C1)OC(N)=C(C#N)C2c1c[nH]c2ccccc12 (stereo unspecified) | i
Cc1ccc2nc(NC(=O)c3cnccn3)sc2c1 | i
CC(=O)N(CN1C(=O)c2ccccc2C1=O)c1cc(C)ccc1C | i
O=C1c2ccccc2C(=O)N1CN(C(=O)c1ccccc1)c1ccc(F)cc1 | 77.0%*
Cc1ccc(NC(=O)Cn2c(C(F)(F)F)nc3ccccc32)cc1C | i
CCOc1cc(OCC)cc(C(=O)Nc2cccc(-c3nc4ncccc4o3)c2)c1 | i
O=C(NC1CCN(Cc2cccnc2)CC1)c1cccc2nccnc12 | i
CCOc1ccc(/C=C2\N=C(c3cc([N+](=O)[O-])cc([N+](=O)[O-])c3)OC2=O)cc1 | 40.0%*
COc1ccc(Cl)cc1NC(=O)c1coc(=O)c2ccccc12 | i
CC(C)(COC(=O)CN1CCCCC1)COC(=O)CN1CCCCC1 | i
Cc1c(N=Cc2cc(Br)cc(Br)c2O)c(=O)n(-c2ccccc2)n1C | i
COc1ccc(/C=C(/NC(=O)c2ccco2)C(=O)Nc2ccc(OC)cc2)cc1 | i
COc1ccc(CCNC(=O)c2ccc3oc(-c4cccc(F)c4)nc3c2)cc1 | i
O=C1NN(c2ccc(Cl)c(Cl)c2)C(=O)/C1=C/c1ccc(-c2ccc3c(c2)C(=O)NC3=O)o1 | i
Cc1ccc2[nH]nc(C(=O)N3CCCC4(C3)C(=O)N(C)c3ccccc34)c2c1 (stereo unspecified) | i
COc1ccc(CN2C[C@H](O)C[C@H]2c2nc(Cc3ccc(F)cc3Cl)no2)c2ccccc12 | i
O=C(O)c1ccc2c(c1)C(=O)N(c1cc(Cl)ccc1O)C2=O | i
Nc1cc(=O)nc(SCC(=O)Nc2ccccn2)n1-c1ccccc1 | i
COc1ccc(N(N)Cc2ccccc2)cc1 | 50.0%*
CC(C)c1nccn1Cc1cc(C(=O)N(C)C(C)c2ccncn2)n[nH]1 (stereo unspecified) | i
O=C(Nc1ccccc1F)c1ccccc1 | i
CC(=O)O[C@H]1[C@H]2CCC[C@@H]1[C@@H](N1CCCCC1)CC2 | i
CCC1CCCCN1S(=O)(=O)c1ccc2[nH]c(=O)cc(C(=O)NCCC3=CCCCC3)c2c1 (stereo unspecified) | i
Fc1ccc(CN2CCc3ccccc3C2)c(F)c1 | i
COCc1ccc(C(=O)N(C)C2CCCN(CCCc3ccccc3)C2)s1 (stereo unspecified) | i

Source: PubChem BioAssay
